# In the library only some 19% were active in any assay of this set; here they are far more common.
# DT40 TDP1 CPT: qHTS for Inhibitors of human tyrosyl-DNA phosphodiesterase 1 (TDP1): qHTS in cells in presence of CPT. chicken DT40 Tdp1-/-;hTDP1 cells + 20 nM CPT, ATP luminescence, 48 h. Potency, µM (doses to about 46.2 µM), for the others: at the highest dose activity change, negative = growth inhibition, most hits filed as inhibitors. 420,000 compounds, 12% hits. AID 686979, 2013; also: potency is read from the fitted curve at half-maximal effect; % is scaled to controls: 0 for no effect and ±100 for the full control effect; nearly all actives have a fitted effect of over 55% in size
#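 Chicken DT40 Tdp1-/- cells stably complemented with human TDP1 were seeded at 400 cells/well in medium containing 20 nM camptothecin, exposed to pin-transferred compounds, and grown at 37 °C for at least 48 hr. Viability was read as ATP luminescence.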
# IL1B secr inh: qHTS for Inhibitors of Inflammasome Signaling: IL-1-beta AlphaLISA Primary Screen; THP-1 LPS/ATP IL-1B secretion, AlphaLISA, 16 h; active compounds read low; activity change, % at 57.5 µM; 360,000 compounds, 4.7% hits; in the data active = activity change below about -50%; inconclusive = mostly about -30% to -49%; also: % is scaled to controls: 0 for no effect and ±100 for the full control effect
#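 THP-1 cells pretreated 1 hr with compounds (up to 57.5 uM final), then stimulated with LPS (250 ng/mL final) plus ATP (1.25 mM final); secreted IL-1B measured by AlphaLISA after 16 hr, decreased signal indicating inhibition.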
# HepG2 tox: qHTS for Inhibitors of TGF-b: Cytotox Counterscreen; HepG2 CAGA-GFP viability, ATP luminescence, 18 h; Potency, µM (highest dose often 46.1 µM), for inactives: top-dose activity change, negative = cytotoxicity, actives largely listed as cytotoxic; 410,000 compounds, 0.76% hits; AID 588856, 2011; also: potency is read from the fitted curve at half-maximal effect
#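 HepG2 CAGA-GFP cells (1000/well, DMEM with 1% FBS) received compound, then TGF-beta at 500 pg/mL final, and were incubated 18 hours at 37 degrees C. Viability was read by CellTiter-Glo luminescence. Media-only wells were set as complete cell-killing and DMSO as no toxicity.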
# TGFb SMAD3 inh: qHTS for Inhibitors of TGF-b | 410,000 compounds, 1.2% hits | Potency, µM (top dose mostly 46.1 µM), inactives show at the top dose activity, negative = inhibition, usual class: inhibitors | HepG2 CAGA-GFP TGF-b/SMAD3 reporter, GFP fluorescence, 18 h; TGF-beta stimulated, 500 pg/mL final | AID 588855, 2011; also: potency is read from the fitted curve at half-maximal effect; % is scaled to controls: 0 for no effect and ±100 for the full control effect; nearly all actives have a fitted effect of over 65% in size
#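 HEPG2 CAGA-GFP, 1000 cells/well; 2 h settle, 37 C; cpd via pin tool; TGF-b 500 pg/mL final; 18 h, 37 C; GFP imaging ex488/em500-530; %Activity normalised to -TGF-b and +DMSO controls; CRC fit, curve class.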
# DT40 TDP1 no CPT: qHTS for Inhibitors of human tyrosyl-DNA phosphodiesterase 1 (TDP1): qHTS in cells in absence of CPT. DT40 Tdp1-/- hTDP1 cells, no CPT, ATP luminescence, 48 h. Potency, µM (doses to about 46.2 µM), without a hit: at the highest dose activity change, negative = growth inhibition, actives largely listed as inhibitors. 420,000 compounds, 15% hits. AID 686978, 2013; also: potency is read from the fitted curve at half-maximal effect; % is scaled to controls: 0 for no effect and ±100 for the full control effect; nearly all actives have a fitted effect of over 55% in size
#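 Luminescent ATP content (CellTiter-Glo) served as the growth readout. Knockout chicken DT40 cells expressing human TDP1 were exposed to compounds without camptothecin for a minimum 48 hr at 37 °C.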
# TDP1 inh: qHTS Assay for Inhibitors of Tyrosyl-DNA Phosphodiesterase (TDP1). Potency, µM (top dose mostly 130 µM), for inactives: at the highest dose activity change, negative = inhibition, most hits filed as inhibitors. Tyrosyl-DNA phosphodiesterase 1 (Homo sapiens), Q9NUW8. recombinant TDP1, AlphaScreen DNA substrate cleavage. 350,000 compounds, 0.28% hits; also: potency is read from the fitted curve at half-maximal effect; % is scaled to controls: 0 for no effect and ±100 for the full control effect; nearly all actives have a fitted effect of over 40% in size
# Target sequence (Q9NUW8 whole entry, looked up): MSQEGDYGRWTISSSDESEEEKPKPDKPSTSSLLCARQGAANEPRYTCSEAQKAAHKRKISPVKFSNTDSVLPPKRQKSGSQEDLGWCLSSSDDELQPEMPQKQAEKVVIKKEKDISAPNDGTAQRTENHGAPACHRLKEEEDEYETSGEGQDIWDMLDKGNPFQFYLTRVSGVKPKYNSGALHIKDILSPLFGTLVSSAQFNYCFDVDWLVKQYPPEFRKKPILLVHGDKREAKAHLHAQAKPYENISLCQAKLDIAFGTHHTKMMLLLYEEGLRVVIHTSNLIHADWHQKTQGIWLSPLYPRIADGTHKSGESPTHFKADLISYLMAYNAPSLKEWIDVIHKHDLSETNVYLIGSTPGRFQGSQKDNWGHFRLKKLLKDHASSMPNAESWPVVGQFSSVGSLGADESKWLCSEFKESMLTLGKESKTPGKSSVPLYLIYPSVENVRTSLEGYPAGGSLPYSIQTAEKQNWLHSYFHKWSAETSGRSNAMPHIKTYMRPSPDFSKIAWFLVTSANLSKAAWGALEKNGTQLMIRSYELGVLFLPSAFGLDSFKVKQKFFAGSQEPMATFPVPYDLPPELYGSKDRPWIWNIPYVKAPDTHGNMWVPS
#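 Recombinant E. coli-expressed Tdp1 (1 nM) preincubated with compound 15 min at RT, then 5'-biotin/3'-phosphotyrosine-FITC DNA substrate (15 nM) added for 5 min. AlphaScreen beads (10 ug/ml) added, 10 min RT; tyrosine-FITC cleavage read as signal loss.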
# * = called active by the depositor; ? = inconclusive; · = no result given; [ ] = another dose, or the depositor's remark. Unless noted, calls follow the shape of the dose curve; as a rule, active = well fitted curve in the direction sought with a large enough effect; inconclusive = small, poorly fitted or top-dose-only effect, or another doubt; inactive = no such curve, though single readings can be large; an effect the other way counts as inactive or inconclusive.
SMILES,DT40 TDP1 CPT,IL1B secr inh,HepG2 tox,TGFb SMAD3 inh,DT40 TDP1 no CPT,TDP1 inh
Cc1ccccc1CNC(=O)Cn1nc(C)c2nn(-c3ccc(Cl)cc3)c(C)c2c1=O,?,·,0%,-25%,?,0%
O=C(CSc1nc(-c2ccc(Cl)cc2)nc2c1Cc1ccccc1O2)N1CCCCC1,1%,·,-3%,4%,-14%,4%
O=c1cc(N2CCN(c3ccccc3)CC2)[nH]c(=O)n1-c1ccccc1,-21%,-2,-14%,0%,12%,2%
NCCCCCc1cnc[nH]1,·,·,·,·,·,6%
CCOC(=O)c1c(Oc2ccc(OC)cc2)nnc(-c2ccccc2)c1-c1ccccc1,16µM*,·,-31%,-19%,?,1%
CC(C)c1ccc(NC(=O)C(c2ccccc2)N2CCN(C(=O)c3ccco3)CC2)cc1 (stereo not drawn),?,?,-19%,-6%,18µM*,8%
Cc1onc(-c2ccccc2)c1C(=O)N/N=C/C(Br)=C/c1ccccc1,6.5µM*,?,-3%,?,9.2µM*,8%
CC1CCCN(c2nc3c(c(=O)n(C)c(=O)n3C)n2CCSc2nc3ccccc3o2)C1 (stereo not drawn),23µM*,16,0%,4%,21µM*,4%
CCN1CCc2c(OCC(=O)N3CCCc4ccccc43)cccc2C1=O,-22%,35,1%,4%,-29%,-4%
COc1cc(/C=N/NC(=O)c2cccc3ccccc23)ccc1OCC(N)=O,?,65,-40%,11%,5.8µM*,·
C(/Oc1ccccc1)=C1\Nn2c(nnc2-c2cc(-c3ccccc3)n[nH]2)S1,7.1µM*,·,2%,-10%,20µM*,-2%
CCN(C(=O)Cn1nc(Cc2cccnc2)c2ccccc2c1=O)c1cc(C)ccc1C,23µM*,·,-23%,?,23µM*,12%
COc1ccc(-c2csc(NC(C)c3nc4cc(Cl)c(N5CCCCC5)cc4n3CCCO)n2)cc1 (stereo not drawn),26µM*,?,-3%,-27%,?,·
Cc1cc(I)ccc1Nc1nc(NCCN2CCOCC2)nc(N2CCOCC2)n1,3.2µM*,·,-45%,-7%,5.6µM*,·
Cc1[nH][nH]c(=O)c1C(c1ccc(-c2ccccc2C(=O)O)o1)c1c(C)[nH][nH]c1=O,-12%,0,22%,16%,2%,·
O=C(COC(=O)CNC(=O)c1ccc([N+](=O)[O-])o1)Nc1ncc(C(F)(F)F)cc1Cl,-8%,-17,-18%,?,?,1%
CCc1cnc2c(c1SCC(=O)c1ccc(OC)cc1)c(=O)n(C)c(=O)n2C,12µM*,·,-20%,?,12µM*,5%
Brc1ccc(-c2cn3cc(Cc4ccccc4)sc3n2)cc1,-16%,·,-8%,-8%,-16%,2%
Cc1ccc(C(=O)NC(=S)NNS(=O)(=O)c2ccccc2)cc1,0%,-7,-3%,9%,-17%,8%
COc1ccccc1CNC(=O)CSc1nc(=O)[nH]c2c1CCC2,8%,·,-2%,1%,5%,-3%
COc1ccc(-n2c(=O)c3c4c(sc3n(Cc3cc(C)ccc3C)c2=O)CN(C(C)=O)CC4)c(OC)c1,?,·,-35%,?,23µM*,4%
OCCN(CC(O)Cn1ccc2ccccc21)CC(O)Cn1ccc2ccccc21 (stereo not drawn),-6%,7,-37%,?,?,2%
Cc1ccc(-n2ncc(C(=O)Nc3cc(Cl)ccc3C)c2C2CCNCC2)cc1C,16µM*,-30,-30%,-19%,23µM*,-1%
COc1cc(S(=O)(=O)n2ccnc2C(C)C)ccc1Br,10%,·,-3%,-5%,-2%,-1%

# From PubChem BioAssay
